The supplement of paper PMC10338343
± gives the standard deviation. The full ranking holds about 8,200 sequences; the median of “pre-steady-state target cleavage rate” is about 0.024, and the highest 2% start at about 1.3. The sample holds the highest values, similar sequences and a random draw of the others, so the mix is not that of the screen.

System: MIWI (PIWIL1) piRISC loaded with L1MC piRNA (30 nt)
Test: pre-steady-state target cleavage rate (min^-1); MIWI and MILI are mouse PIWI proteins and EfPiwi is from a freshwater sponge; tags in brackets are library labels; higher = faster piRNA-guided slicing of the target
Details: guide: L1MC piRNA 5'p-UAACUAAAUACUAUGCAAGCUGUAGGUCCU
Procedure, shortened: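 With or without 500 nM GTSF1 partner protein, 1 nM active affinity-purified piRISC carrying one synthetic guide was mixed with 0.1 nM transcribed, DNA-blocked target RNA library in HEPES–potassium acetate buffer at 33 °C for 0–8 or 0–960 min. Uncleaved targets were sequenced and normalised to depth and to weakly complementary targets, three trials were pooled, and k3 was capped at 0.0001 min^-1. The pre-steady-state cleavage rate came from a burst-and-steady-state fit.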

[1] = auxiliary factor: 500 nM mouse GTSF1
[2] = auxiliary factor: none (no GTSF1)

Row | Sequence | pre-steady-state target cleavage rate [1] | pre-steady-state target cleavage rate [2]
1 | AGGACCUUACAGCUUGCAUAGUAUUUAGUUA | 1.33 ± 0.06 | 0.0925 ± 0.016
2 | UCGACCUACAACUUGCAUAGUAUUUAGUUA | 1.33 ± 0.041 | 0.0746 ± 0.015
3 | UCGACCUACAGCUACCAUAGUAUUUAGUAA | 0.355 ± 0.037 | –
4 | UGGAGCUACAGCUUGCAUAGUAUUUAGUAA | 0.953 ± 0.06 | 0.0465 ± 0.0085
5 | UGGUGCUACAGCUUGCAUAGUAUUUAGUUA | 0.988 ± 0.079 | 0.0764 ± 0.017
6 | UCCUCCUACAGCCUGCAUAGUAUUUAGUUA | 1.18 ± 0.038 | 0.056 ± 0.0094
7 | AGGACCUACAGCUUGAAUAGUAUUUAGUUA | 1.44 ± 0.059 | 0.0532 ± 0.01
8 | UCCUGGAUCAGGUUGCAAAGUAUUUAGUUA | 0.391 ± 0.036 | 0.0061 ± 0.0023
9 | UCCACCUACAGCGUUGCAUAGUAUUUAGUUA | 1.03 ± 0.13 | 0.0279 ± 0.005
10 | UCCUGGAACAGCUUGCUUAGUAUUUAGUUA | 1.14 ± 0.053 | 0.0404 ± 0.0098
11 | UCCUGCUACAGCUUGCAUUGUAUUAAGUUA | 0.502 ± 0.038 | 0.00942 ± 0.0021
12 | UCCUGGUACAGAUUGCAUAGUAUUUAGUUA | 0.58 ± 0.071 | 0.0178 ± 0.0046
13 | UCCUGGAUGUGCUUGCAUAGUAUUUUGAAA | 0.0177 ± 0.0092 | 0.00406 ± 0.0024
14 | UCCUGGAUGUGCUUGCAUUGUAUUUAGAUA | 0.0181 ± 0.0038 | 0.0063 ± 0.0025
15 | UCGACGUACAGCUUGCAUAGUAUUUAGUUA | 1.56 ± 0.046 | 0.0711 ± 0.011
16 | UCCUCGUACAGCUUGCAUAGUAUUUAGUAA | 0.903 ± 0.048 | 0.0263 ± 0.0049
17 | UGGUCCUACAGCUUGCAUAGUAUUUUGUUA | 0.679 ± 0.03 | 0.0592 ± 0.011
18 | UCCUGGAUGAGCUUGCUUAGUAUAUAGUUA | 0.0747 ± 0.013 | 0.0101 ± 0.0035
19 | AGGACCUAGCAGCUUGCAUAGUAUUUAGUUA | 1.21 ± 0.073 | 0.0735 ± 0.015
20 | UCCAGCCUACAGCUUGCAUAGUAUUUAGUUA | 1.32 ± 0.062 | 0.0623 ± 0.0092

Row | Sequence | pre-steady-state target cleavage rate [1] | pre-steady-state target cleavage rate [2]
21 | UCCACUUACAGCUUGCAUAGUAUUUAGUUA | 1.17 ± 0.034 | 0.0668 ± 0.0094
22 | UCCACCUACAGCUUGCAUAGUAUAUACAAA | 0.413 ± 0.089 | –
23 | UGGACCUACGGCUUGCAUAGUAUUUAGUUA | 1.44 ± 0.1 | 0.0662 ± 0.013
24 | UCCACCUACAGCUUGCAUAGUAUUUAGGUUA | 0.409 ± 0.062 | 0.0153 ± 0.0045
25 | UCCACCUACACCUUGCAUAGAAUUUAGUUA | 0.337 ± 0.066 | 0.0107 ± 0.003
26 | UCCUGCUACCGCUUGCAUAGUAUUUAGUUA | 1.1 ± 0.1 | 0.0571 ± 0.011
27 | UCCUCCUACAGCUUGCAUAGUAAUUAGAUA | 0.297 ± 0.047 | 0.00556 ± 0.0028
28 | UCCUGCUACAGCUUGCGUAGUAUUUAGUUA | 0.806 ± 0.044 | 0.0172 ± 0.0034
29 | UCCUGGAUGUCCAUGCAUAGUAAUUAGUUA | 0.00537 ± 0.0047 | –
30 | UCCUCCUACAGCUUGCGUAGUAUUUAGUUA | 1.55 ± 0.078 | 0.0225 ± 0.0064
31 | ACCUCCUACAGCUUGCAUAGUAUUUAGUAA | 0.85 ± 0.046 | 0.0351 ± 0.0072
32 | UGGACCUACAGCUUGCUUAGUAUUAAGUUA | 0.454 ± 0.041 | 0.012 ± 0.0028
33 | UGGACCUACAGCUUGCUUAGUAUUUAGUUA | 1.56 ± 0.094 | 0.0426 ± 0.011
34 | UCGACCUACAGGUUGCAUAGUAUUUACAAA | 0.183 ± 0.026 | –
35 | UCCUGCUACAGCUAGGAUAGUAUUUAGUUA | 1.15 ± 0.12 | 0.006 ± 0.0018
36 | AGGACCUACAGCUUACAUAGUAUUUAGUUA | 1.28 ± 0.064 | 0.0655 ± 0.011
37 | UCGACCUUCAGCUUGCAUAGUAUUUAGUAA | 1.05 ± 0.065 | 0.043 ± 0.011
38 | UCGACCUUCAGCUUGCAAAGUAUUUAGUUA | 1.33 ± 0.045 | 0.0401 ± 0.0087
39 | UGGACCUACUGCUUGCAUAGUAUUUAGUUA | 1.46 ± 0.073 | 0.0611 ± 0.0097
